Compound activity deposited in PubChem BioAssay by National Center for Advancing Translational Sciences (NCATS).
Compounds with a hit are over-represented: about 22% of the library has one in this group of screens.
LmPK inh – inhibitors of Leishmania mexicana pyruvate kinase. Q27686. purified LmPK, Kinase-Glo ATP luminescence, 1 h. Potency, µM (highest dose often 57.5 µM), inactives show at the highest dose activity change, negative = inhibition, usual class: inhibitors. actives 0.37% (n = 290,000). AID 1721; also: potency is read from the fitted curve at half-maximal effect; % is scaled to controls: 0 for no effect and ±100 for the full control effect
Target sequence (Q27686 whole entry, looked up): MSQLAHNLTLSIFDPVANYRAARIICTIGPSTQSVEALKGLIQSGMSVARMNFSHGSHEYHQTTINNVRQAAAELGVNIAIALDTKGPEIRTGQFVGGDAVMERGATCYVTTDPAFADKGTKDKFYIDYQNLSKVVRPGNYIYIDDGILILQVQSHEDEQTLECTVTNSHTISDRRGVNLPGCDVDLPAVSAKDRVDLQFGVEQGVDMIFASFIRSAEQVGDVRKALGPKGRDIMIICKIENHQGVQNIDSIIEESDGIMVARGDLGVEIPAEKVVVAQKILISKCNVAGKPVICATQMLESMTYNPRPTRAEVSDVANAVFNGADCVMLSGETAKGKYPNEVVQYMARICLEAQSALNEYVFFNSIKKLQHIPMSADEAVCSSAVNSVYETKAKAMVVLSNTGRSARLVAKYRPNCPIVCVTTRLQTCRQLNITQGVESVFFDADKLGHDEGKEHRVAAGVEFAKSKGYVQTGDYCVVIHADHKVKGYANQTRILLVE
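Pyruvate kinase activity monitored as ATP production (luciferase luminescence). Conditions: 0.1 nM enzyme, 0.5 mM PEP, 0.1 mM ADP, 1 h, RT; normalized against uninhibited and no-enzyme wells.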
Pf growth 48h – P. falciparum growth inhibition at 48 hours (one generation); P. falciparum luciferase growth in erythrocytes, 48 h; actives 5.9% (n = 310,000); Potency, µM (titrated, usually from 28.7 µM), for inactives: at the highest dose activity change, negative = inhibition, actives largely listed as inhibitors; also: potency is read from the fitted curve at half-maximal effect; % is scaled to controls: 0 for no effect and ±100 for the full control effect
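Luciferase-expressing P. falciparum in infected erythrocytes (2% hematocrit, 0.1% parasitemia final) in RPMI 1640/0.5% Albumax were exposed to compound for 48 hours at 37 C, 5% CO2; growth read as luminescence.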
CHX counter – affects cycloheximide protein synthesis inhibition readout, counter-screen; AID 2314; max response, %; actives 12% (n = 300,000); cell reporter, cycloheximide protein synthesis inhibition counterscreen; in the data active = max response mostly above about 13%, no sharp cut-off; inactive = mostly below about 14%; also: read at 38.3 µM for the half of the compounds with a filed dose; 0% is about no effect
Shiga inhibitor – blocks Shiga toxin action in Vero cells; Vero cells, Shiga toxin protein synthesis inhibition reporter; inhibition, % at 38.7 µM; actives 9.2% (n = 290,000); AID 2315; in the data active = inhibition mostly above about 28%, no sharp cut-off; inactive = mostly below about 43%; also: 0% is about no effect
Pf growth 96h – P. falciparum growth inhibition at 96 hour, primary screen for plastid delayed-death inhibitors; P. falciparum luciferase reporter growth, 96 h; Potency, µM (series often up to 28.7 µM), without a hit: top-dose activity change, negative = inhibition, actives largely listed as inhibitors; actives 6.9% (n = 320,000); AID 504834; also: potency is read from the fitted curve at half-maximal effect; % is scaled to controls: 0 for no effect and ±100 for the full control effect
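Parasite growth measured via integrated firefly luciferase reporter in P. falciparum. Infected erythrocytes at 2% hematocrit, 0.05% parasitemia final were treated 96 hours at 37 C under 5% CO2, and luminescence was read.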
Active calls of the source: *; ? = inconclusive; . = not tested or not shown; ! = a repeat was not active. Unless noted, calls follow the shape of the dose curve; as a rule, active = well fitted inhibition curve with a large enough effect; inconclusive = small, poorly fitted or top-dose-only effect, or another doubt; inactive = no such curve, though single readings can be large or run the other way.

SMILES	LmPK inh	Pf growth 48h	CHX counter	Shiga inhibitor	Pf growth 96h
O=C(CCNC(=O)c1ccco1)NCCN1C(=O)S/C(=C\c2ccc(F)cc2)C1=O	.	60.2%	.	.	-2.3%
CCN(CC(=O)Nc1ccc(OC)cc1)C(=O)CSCC(=O)Nc1cc(C)on1	.	-3.1%	.	.	-1.3%
COc1cccc(Nc2nc(N)c([N+](=O)[O-])c(NCc3ccccc3)n2)c1	2.5%	4.65µM*	0.1	35.7	11.7µM*
Cc1ccc2[nH]c(=O)c(CN(CCN3CCOCC3)C(=O)Nc3ccc(F)cc3)cc2c1	-7.1%	-25.9%	-2.2	-8.3	.
COc1ccc(NS(=O)(=O)c2cc(NC(=O)/C=C/c3cccs3)ccc2N2CCOCC2)cc1	1.2%	?	0.8	-3.4	7.38µM*
Cc1cc2nn(-c3cccc4ccccc34)nc2cc1NC(=O)c1cccs1	1.5%	.	11.5	13.5	7.38µM*
Cc1cccc(C(=O)O/N=C/c2c(N3CCOCC3)n(C)c3ccccc23)c1	3.8%	6.57µM*	-1.5	-6.5	1.85µM*
Cc1ccc(-c2ccc(C3C4C=CCC(C)C4C(=O)N3Cc3ccccc3)c(F)c2)cc1 (stereo not given)	.	.	7.3	2.8	.
CCOc1ccc(N2C(=O)C3Sc4[nH]c(=O)sc4C(c4ccc(OC)c(OC)c4)C3C2=O)cc1 (stereo not given)	-1.2%	17.1%	1.4	23.2	23.8%
Cc1nnsc1Sc1ccccn1	-10.3%	15.2%	2.5	6.3	-8.4%
NNC(=O)c1csc(COc2cc(Cl)cc(Cl)c2)n1	1.0%	2.8%	1.9	-6.9	-2.5%
C/C(=N/NC(=O)c1ccccc1O)c1ccc(N2C(=O)C3CCCCC3C2=O)cc1 (stereo not given)	-2.4%	43.4%	22.2*	55.8*	5.8%
C/C=C(\C)C(=O)NCCN1C2=NC[C@@H](C)N2C[C@H]1Cc1ccc(O)cc1	-7.2%	50.5%	0.8	13.9	50.0%
Cc1onc(-c2c(F)cccc2Cl)c1C(=O)Nc1ccccc1N1CCOCC1	1.1%	1.85µM*	-0.5	-4.8	2.62µM*
Cc1ccc(C(C(=O)NC2CCCCC2)N(Cc2ccccc2)C(=O)Cc2c[nH]c3ccccc23)o1 (stereo not given)	0.0%	?	-1.6	-12.0	?
O=C(CSc1nnc(-c2ccccc2Cl)o1)N1CCOCC1	1.2%	154.8%	36.0*	93.1*	-2.8%
O=C(NCCS(=O)(=O)N1CCN(c2cccc(Cl)c2)CC1)C1CCCC1	.	?	.	.	-0.9%
Cc1ccc(S(=O)(=O)N2CCC3(CC2)OCCO3)s1	-9.4%	8.2%	-2.2	12.7	?
Cn1c(CCNC(=O)c2ccco2)nc2cc(NC(=O)c3ccccc3)ccc21	-4.2%	52.8%	36.2*	80.1*	?
COC(=O)c1c(NC(=O)C2CC2)sc(C(=O)Nc2ccccc2)c1C	1.2%	21.7%	25.2*	52.1*	-0.9%
c1ccc2c(c1)oc1c(NCc3ccc4c(c3)OCO4)ncnc12	-1.7%	15.0%	-1.8	-11.6	-15.5%
C/C(=N\Nc1ccccc1)c1cccc(N)c1	-0.7%	8.1%	23.2*	39.9	?
COc1cccc(NC(=O)CSc2nc3ccccc3nc2N2CCOCC2)c1	5.9%	-21.8%	23.9*!	11.5	?
CN1CCN(c2ccccc2N)CC1	-5.4%	31.7%	3.3	2.8	9.3%
NC(=O)c1ccccc1NC(=O)/C=C/C(=O)O	-5.3%	.	35.0*	53.0*	-37.8%
SMILES	LmPK inh	Pf growth 48h	CHX counter	Shiga inhibitor	Pf growth 96h
CC(C)c1ccc(NC(=O)CSc2nc3ccccc3nc2N2CCCC2)cc1	-2.9%	?	11.2	16.2*	-0.8%
CCN(CC)c1cccc(OCC(=O)N(C)CCC#N)c1	0.4%	10.4µM*	11.5	-13.6	10.0%
CC(=O)N1CCN(C2=NC(=O)/C(=C/c3ccc(OS(=O)(=O)c4ccccc4)cc3)S2)CC1	7.9%	?	-3.7	-4.5	?
CC12CCC(=O)N1C(C(=O)Nc1ccc(SC(F)F)cc1)CS2 (stereo not given)	.	-17.5%	.	.	-9.8%
C=CCn1c(SCc2nc3c(c(=O)[nH]c(=O)n3CCCC)n2CCC)nnc1-c1ccccc1	1.0%	8.28µM*	-2.4	4.0	.
CCOCCn1c(COc2ccccc2)nc2ccccc21	5.1%	-20.8%	12.1	52.8	.
O=C1CSC(c2cccc(F)c2)N1c1ccccc1 (stereo not given)	-3.3%	14.5%	6.3	-1.8	0.7%
CCOc1ccc(NC(=O)C2CC(=O)N(c3ccccc3F)C2)cc1 (stereo not given)	1.2%	18.9%	1.4	7.2	1.3%
